Experimental findings from PMC4336329 (PLoS ONE, 2015) are described below.

Out of some 310,000 compounds screened, about 14,000 (4.5%) showed an effect of 50% or more. Effects have a minus sign here. Shown is part of a subset that was picked to be rich in strong results.
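Also: peak tail current of the secondary pulse compared with the same well before compound.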

human ether-à-go-go-related gene (hERG) potassium channel, sequence (Q12809 whole entry, looked up): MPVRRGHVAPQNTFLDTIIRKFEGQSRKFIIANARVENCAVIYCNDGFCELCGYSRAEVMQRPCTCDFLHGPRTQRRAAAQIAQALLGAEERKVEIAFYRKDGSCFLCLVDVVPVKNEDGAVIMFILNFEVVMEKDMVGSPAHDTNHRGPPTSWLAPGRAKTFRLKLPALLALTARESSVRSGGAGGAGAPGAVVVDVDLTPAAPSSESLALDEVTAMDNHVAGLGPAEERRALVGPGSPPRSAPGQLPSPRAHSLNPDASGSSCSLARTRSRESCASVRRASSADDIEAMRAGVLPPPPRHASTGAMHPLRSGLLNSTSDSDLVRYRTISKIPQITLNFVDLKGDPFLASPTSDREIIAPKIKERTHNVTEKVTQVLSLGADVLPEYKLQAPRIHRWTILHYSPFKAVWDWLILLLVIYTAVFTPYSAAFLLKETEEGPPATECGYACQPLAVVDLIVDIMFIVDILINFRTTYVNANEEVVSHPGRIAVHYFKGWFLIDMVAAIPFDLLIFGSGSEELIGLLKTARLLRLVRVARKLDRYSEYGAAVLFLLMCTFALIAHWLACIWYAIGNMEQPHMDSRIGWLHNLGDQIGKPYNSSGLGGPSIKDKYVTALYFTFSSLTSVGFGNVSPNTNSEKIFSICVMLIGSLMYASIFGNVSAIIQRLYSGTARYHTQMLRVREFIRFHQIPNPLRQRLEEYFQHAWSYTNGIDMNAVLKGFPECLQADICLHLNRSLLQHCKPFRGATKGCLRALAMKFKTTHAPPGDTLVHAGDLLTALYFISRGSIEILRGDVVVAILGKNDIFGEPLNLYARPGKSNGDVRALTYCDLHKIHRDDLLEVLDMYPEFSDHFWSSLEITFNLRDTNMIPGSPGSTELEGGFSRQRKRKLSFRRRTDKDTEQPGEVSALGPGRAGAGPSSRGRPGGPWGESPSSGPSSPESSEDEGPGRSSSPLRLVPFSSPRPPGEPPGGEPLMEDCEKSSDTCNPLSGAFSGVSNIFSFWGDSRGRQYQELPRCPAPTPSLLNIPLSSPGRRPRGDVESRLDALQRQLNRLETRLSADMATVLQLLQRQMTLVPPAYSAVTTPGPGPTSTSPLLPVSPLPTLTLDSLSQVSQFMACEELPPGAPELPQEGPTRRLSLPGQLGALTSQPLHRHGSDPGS

The assay concerns the target human ether-à-go-go-related gene (hERG) potassium channel (human, UniProt Q12809). Put plainly: primary screen, population patch clamp on CHO cells stably expressing hERG; higher = less effect of the substance.
With `O=c1[nH]c(=O)n(CCc2ccccc2)c(O)c1C=NCCCn1ccnc1`, the “hERG current change (%, negative = inhibition) at 10uM” value is listed as -2.66%.

On to `CCN(CC)CCNc1nc(-n2nc(C)cc2C)nc2sc3c(c12)CC(C)(C)OC3`, for which the “hERG current change (%, negative = inhibition) at 10uM” value is listed as -55.4%.

For the compound `COCCN(Cc1ccccc1)C(=O)c1cccc(S(=O)(=O)N2CCCc3ccccc32)c1`, the “hERG current change (%, negative = inhibition) at 10uM” value is recorded as -21.2%.

For the compound `CCN1CCCC1CNCC(=O)Nc1ccc(OC(F)(F)F)cc1.O=C(O)C(=O)O` (stereo not drawn), the “hERG current change (%, negative = inhibition) at 10uM” value was -70.7%.

On to `COc1cc(Nc2c3c(nc4ccccc24)CCC3)cc(OC)c1OC`, for which the “hERG current change (%, negative = inhibition) at 10uM” value is on record as -60%.

As to `O=C(O)C(=O)O.OC(CNCc1ccc(Cl)cc1)COc1ccccc1` (stereo not drawn), the “hERG current change (%, negative = inhibition) at 10uM” value is reported as -41.9%.

In the case of `Nc1c(C(=O)Nc2ccccc2F)sc2nc(-c3cccnc3)ccc12`, the “hERG current change (%, negative = inhibition) at 10uM” value is on record as 20.9%.

With `CC(NC(=O)C1CCCN(C(=O)c2ccc(Cl)cc2)C1)c1cccc(C(F)(F)F)c1` (stereo not drawn), the “hERG current change (%, negative = inhibition) at 10uM” value was -51.2%.

`CCOc1ccc(C(=O)Nc2ncn[nH]2)cc1`: the “hERG current change (%, negative = inhibition) at 10uM” value is listed as 19.1%.

For the compound `COc1ccc(S(=O)(=O)NCC(c2ccc(C)cc2)N2CCN(C)CC2)cc1` (stereo not drawn), the “hERG current change (%, negative = inhibition) at 10uM” value is reported as -51.9%.

For `CCOc1ccc(CN(C)C(C)C(=O)NCc2ccccc2)cc1` (stereo not drawn), the “hERG current change (%, negative = inhibition) at 10uM” value is listed as -54.8%.

Consider `Cc1csc(NC(=O)C2C3C=CC(C3)C2C(=O)O)n1` (stereo not drawn), for which the “hERG current change (%, negative = inhibition) at 10uM” value is -6.11%.

As for `Cc1cccc2sc(N(CCCN(C)C)C(=O)CCc3ccccc3)nc12.Cl`, the “hERG current change (%, negative = inhibition) at 10uM” value was -54.1%.

`COC(=O)c1ccc(CN2CCC(n3nccc3NC(=O)C3CC3)CC2)cc1`: the “hERG current change (%, negative = inhibition) at 10uM” value is -55.6%.

Turning to `O=C(Cn1c(C(=O)N2CCc3ccccc3C2)cc2sccc21)c1ccccc1`, the “hERG current change (%, negative = inhibition) at 10uM” value amounted to 4.01%.

`COc1ccc(C(CNC(=O)COc2ccccc2OC)N2CCCCC2)cc1` (stereo not drawn): the “hERG current change (%, negative = inhibition) at 10uM” value was -19.5%.

With `CCCCC(=O)N/N=C/c1ccc(-c2ccc([N+](=O)[O-])cc2)o1`, the “hERG current change (%, negative = inhibition) at 10uM” value is listed as -21.9%.

As to `COc1cccc(C(O)Cc2nc3ccccc3n2C)c1OC` (stereo not drawn), the “hERG current change (%, negative = inhibition) at 10uM” value is 23.7%.

Consider `c1ccc(CNc2nc(-c3ccccc3)nc3ccccc23)cc1`, for which the “hERG current change (%, negative = inhibition) at 10uM” value is on record as 4.15%.

`O=C(c1cc(-c2ccc(Br)cc2)nc2ccccc12)N1CCC1`: the “hERG current change (%, negative = inhibition) at 10uM” value is -44.4%.

As to `COc1ccc(/C=N/NC(=O)c2ccc(NC(=O)c3ccccc3Br)cc2)cc1`, the “hERG current change (%, negative = inhibition) at 10uM” value is 6.43%.

Take `CCOC(=O)C1CCN(C2=NC(=O)/C(=C/c3ccc(OC)c(OC)c3)S2)CC1`: the “hERG current change (%, negative = inhibition) at 10uM” value was -17.8%.

On to `CCOc1ccc(-c2nnn(CC(=O)c3ccc4c(c3)OCCO4)n2)cc1OCC`, for which the “hERG current change (%, negative = inhibition) at 10uM” value was found to be -1.86%.

In the case of `O=C(Cc1ccc(-c2ccccc2)cc1)NCCN1CCOCC1`, the “hERG current change (%, negative = inhibition) at 10uM” value was 0.566%.

With `CCCN1CCC(NC23CC4CC(CC(C4)C2)C3)CC1`, the “hERG current change (%, negative = inhibition) at 10uM” value is 22.1%.

Turning to `Cc1cc(N2CCN(c3ccc(F)cc3)CC2)nc(-c2ccccc2)n1`, the “hERG current change (%, negative = inhibition) at 10uM” value was determined as -13.7%.

On to `Cc1cccc(CC2CC(=O)N(CCc3ccc4c(c3)OCO4)C2=O)c1` (stereo not drawn), for which the “hERG current change (%, negative = inhibition) at 10uM” value was 34.2%.

Turning to `COc1ccccc1OCC(=O)Nc1ncc(C)s1`, the “hERG current change (%, negative = inhibition) at 10uM” value is recorded as -6.77%.

In the case of `O=C(CSCc1cccc(Br)c1)NC1CC1`, the “hERG current change (%, negative = inhibition) at 10uM” value is given as -6.25%.

For the compound `O=C(COc1ccccc1)Nc1nonc1NC(=O)COc1ccccc1`, the “hERG current change (%, negative = inhibition) at 10uM” value is given as -12.8%.

As to `O=C(Nc1cccc(C(F)(F)F)c1)c1c(O)c2ccccc2[nH]c1=O`, the “hERG current change (%, negative = inhibition) at 10uM” value is recorded as 16%.

With `C(=NCCCN1CCOCC1)c1ccc2c(c1)OCO2`, the “hERG current change (%, negative = inhibition) at 10uM” value was 15.7%.

Consider `CCN(CC)CCn1c(NCc2cccc(OC)c2OC)nc2ccccc21`, for which the “hERG current change (%, negative = inhibition) at 10uM” value is given as -47%.

Regarding `CCCc1nnc(SCC(=O)N(CC)CC)n1CC1CCCO1` (stereo not drawn), the “hERG current change (%, negative = inhibition) at 10uM” value was determined as 21.9%.

Regarding `CN1CCN(CCCCC(=O)c2ccccc2)CC1.Cl`, the “hERG current change (%, negative = inhibition) at 10uM” value is on record as -0.477%.

For `O=C(Nc1cccc2c1CCCC2)c1ccc(Cl)c([N+](=O)[O-])c1`, the “hERG current change (%, negative = inhibition) at 10uM” value worked out at 5.81%.

As to `CN(C)c1ccc(CNC(=O)CN(C)S(=O)(=O)c2ccc3c(c2)c(=O)n(C)c(=O)n3C)cc1`, the “hERG current change (%, negative = inhibition) at 10uM” value is 9.67%.

With `Cc1ccc(C(O)(COC(=O)C(C)C)COC(=O)C(C)C)c(O)c1`, the “hERG current change (%, negative = inhibition) at 10uM” value came to 3.76%.

Take `C/[N+]([O-])=C\c1coc2ccccc2c1=O`: the “hERG current change (%, negative = inhibition) at 10uM” value is listed as -1.4%.

Take `O=C(Nc1nc(N2C(=O)c3ccccc3C2=O)n(-c2ccccc2)n1)c1ccc(Cl)cc1`: the “hERG current change (%, negative = inhibition) at 10uM” value turned out to be -7.9%.

As to `COc1cccc(/C=C/c2ccc3cccc(O)c3n2)c1`, the “hERG current change (%, negative = inhibition) at 10uM” value was 14.8%.

For `C=CCn1c2ccccc2c(=O)c2cc(C#Cc3ccccn3)ccc21`, the “hERG current change (%, negative = inhibition) at 10uM” value came out at -0.113%.

As for `Cc1cccc(CCN2C(Nc3ccccc3)=NC[C@@H]2C)c1`, the “hERG current change (%, negative = inhibition) at 10uM” value came out at -23%.

Take `COc1ccc(C(=O)CC(=O)C(=O)Nc2ccc(C)c(C)c2)cc1`: the “hERG current change (%, negative = inhibition) at 10uM” value is -12.2%.

With `CCCCc1cc(=O)oc2cc(C)cc(OC(C)C(=O)NCc3cccnc3)c12` (stereo not drawn), the “hERG current change (%, negative = inhibition) at 10uM” value is reported as -19.7%.

Turning to `CCN(Cc1ccccc1)S(=O)(=O)c1ccc2c(c1)NC(=O)CS2`, the “hERG current change (%, negative = inhibition) at 10uM” value was -44.5%.

Consider `CCN(CC)CCCNC(=O)c1cc(Sc2nnc(C)s2)nc2ccccc12`, for which the “hERG current change (%, negative = inhibition) at 10uM” value is on record as -40.4%.

In the case of `COc1ccc(CN2CCN(C(C)C)C(CCO)C2)cc1Cn1cncn1` (stereo not drawn), the “hERG current change (%, negative = inhibition) at 10uM” value was 34.1%.

`Cc1ccc(OCC(=O)N2N=C(C(F)(F)F)CC2(O)C(C)(C)C)cc1C` (stereo not drawn): the “hERG current change (%, negative = inhibition) at 10uM” value was -15.9%.

As to `Cc1c(O)ccc2c(=O)c(-c3nncn3-c3ccccc3)coc12`, the “hERG current change (%, negative = inhibition) at 10uM” value was determined as 21.2%.

Regarding `COC(=O)c1ccc(N=C2SCC(=O)N2C)cc1`, the “hERG current change (%, negative = inhibition) at 10uM” value is 14.3%.
